Source: PubChem
Pf apPOL block: Pf-apPOL DNA polymerase inhibition | Recombinant Pf-apPOL, molecular beacon fluorescence, 1.5 h | inhibition, % at 10 µM | 0.25% of 210,000 active | AID 1794808
mHTT CaM bind: disrupts binding of mutant huntingtin to calmodulin. AlphaScreen His-mHTT/GST-CaM binding, luminescence. inhibition, % at 15 µM. 3.6% of 190,000 active. AID 1671202;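 further: 0% = both proteins with DMSO and 100% = one protein alone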
Numbers without * were called inactive; i = inactive; x = not tested or not shown; + = active, no number; ! = not confirmed by another sample. This is one part of a sample in which hits are shown more often than they occur. No stated cut-off is given here; in the data, active means inhibition above about 50%; inactive means the rest.

SMILES	Pf apPOL block	mHTT CaM bind
CCCN1CCN(C(=O)c2cn(-c3ccc(C)c(C)c3)c(=O)c3ccccc23)CC1	-5	0
COc1ccc(-c2nc3cccnc3n2C2CCN(C(=O)c3cccc(F)c3)C2)cc1 (configuration not stated)	3	28
COc1ccc(C2Nc3ccccc3C(=O)N2Cc2ccco2)cc1COc1ccc(Cl)cc1 (configuration not stated)	8	55*
Cc1ccc(Nc2c(C(=O)NCc3ccc(F)cc3)cnc3c2c(C)nn3C)cc1	-4	94*
O=C(Cc1nc(-c2ccccc2)n[nH]1)Nc1ccc(F)c(F)c1	-3	-2
COc1ccc2nc(N3CCC(C(=O)NCCCN(C)C4CCCCC4)CC3)sc2c1	-6	5
COc1ccc(Nc2nc(Cl)nc(Nc3cccc([N+](=O)[O-])c3)n2)cc1	-1	78*
COc1ccc(NC(=O)c2sc3nc4c(c(-c5ccc(C)o5)c3c2N)CCCC4)cc1	-3	69*
O=C(Nc1c2c(nn1-c1cccc(Cl)c1)CSC2)c1ccc(Br)o1	-4	10
O=[N+]([O-])c1ccc(Cl)c(N=Cc2nc(-c3ccccc3)oc2O)c1	-1	10
O=C1Nc2ccc(Br)cc2C12NN=C(c1ccccc1)S2 (configuration not stated)	0	100*
COc1cc(/C=C2\Sc3ccccc3C2=O)cc2sc(=O)oc12	0	13
COC(=O)CCC(=NNc1ccc([N+](=O)[O-])cc1[N+](=O)[O-])c1ccc(C)cc1	-6	x
O=C(c1cc2cn(C3CCCC3)cc2s1)N1CCN(C2CCCCC2)CC1	9	73*
COc1ccc(S(=O)(=O)n2c([N+](=O)[O-])cnc2C)cc1OC	-4	2
CN1CCC(N2CCN(c3ccccc3)CC2)CC1	-2	0
O=C(NCc1ccc(F)cc1F)C1CCCN(c2nnc3ccccn23)C1 (configuration not stated)	-12	9
O=C(O)C1CCCCC1C(=O)Nc1cccnc1 (configuration not stated)	-6	5
O=C(NCCc1ccc(F)cc1)C(=O)NC1CCCCC1	-5	0
COCCN1C(=O)Cc2ccccc2C1C(=O)N1CCN(c2cccc(C)c2)CC1 (configuration not stated)	-6	24
COc1cccc(NC2=C(NCCO)C(=O)c3ccccc3C2=O)c1	-5	49
Cc1ccc(-n2c(SCC(=O)NCc3ccco3)nc3n[nH]c(C)c3c2=N)cc1C	2	49
O=C(Nc1nc(-c2ccccn2)cs1)c1ccc(S(=O)(=O)N2CCCCC2)cc1	2	100*
COc1cc(CN(C)CCN(C)C)cc([N+](=O)[O-])c1O	-2	2
COc1ccc(-c2[nH]n(-c3nc4ccccc4s3)c(=O)c2C=NCC2CCCO2)cc1 (configuration not stated)	-2	45
SMILES	Pf apPOL block	mHTT CaM bind
Nc1ccc2nc(-c3ccc(Oc4ccc(-c5nc6ccc(N)cc6[nH]5)cc4)cc3)[nH]c2c1	0	65*
CCN(CCCNC(=O)C1CCCN(S(=O)(=O)N2CCCC2)C1)c1cccc(C)c1 (configuration not stated)	-27	36
c1cc2c3c(cccc3c1)NC1(CCCCCC1)N2	x	53*
COc1cccc(CN2CCc3c(cc(C(=O)NCc4ccccc4OC)n3C)C2)c1	-2	40
COc1ccc(-n2nc(C(=O)N3CCC(C)CC3)c3ccccc3c2=O)c(OC)c1	51*	0
N#CC1=C(N)N(c2ccc(Cl)cc2)C2=C(C(=O)CCC2)C1c1cccnc1 (configuration not stated)	-1	1
Cc1ccc(C(=O)CN2C(C(=O)c3ccccc3)=C(N(C)C)c3ccccc3S2(=O)=O)c(C)c1	4	55*
CCOc1ccc(N2CC(c3nnc(NC(=O)c4cccc(Cl)c4)o3)CC2=O)cc1 (configuration not stated)	-2	77*
CN(CC(=O)Nc1ccccc1F)S(=O)(=O)c1ccc2[nH]c3c(c2c1)CCCC3	-3	37
COc1ccc(OCC(=O)Nc2cccc(-c3nc4ncccc4o3)c2)cc1	5	3
O=C(Nc1c2c(nn1-c1ccc(F)cc1)CS(=O)(=O)C2)c1cccs1	-4	3
COc1ccc(C(=O)N2CCCC3(C2)Nc2ccccc2NC3=NC(C)(C)C)c(OC)c1 (configuration not stated)	8	41
COc1ccccc1CNS(=O)(=O)c1ccc2[nH]c3c(c2c1)CCCC3	-1	64*
O=S(=O)(c1ccccc1)N1CCCC(OCc2ccccc2)C1 (configuration not stated)	-1	-23
c1ccc(Nc2nn(-c3ccccc3)c[n+]2-c2ccccc2)cc1	2	x
COc1cccc(NC(=O)Cn2c(-c3ccccc3F)nc3ccccc3c2=O)c1	-1	4
O=[N+]([O-])c1cc(C(F)(F)F)c(Cl)cc1Cl	x	-3
COc1cc(C2Oc3ccccc3C3CC(c4cccs4)=NN32)cc(OC)c1O (configuration not stated)	8	47
CN(C)C1=NS(=O)(=O)c2ccccc21	-2	-2
CN1CCN(c2nc(C(=O)N(C)C)cs2)CC1	-3	-3
